MCF10A rerep: A quantitative high throughput screen for small molecules that induce DNA re-replication in MCF 10a normal breast cells; MCF 10A DNA re-replication, Hoechst nuclear intensity, 48 h; Potency, µM (doses to about 46.1 µM), most hits filed as activators; hit rate 2.9% among 350,000; AID 624296, 2012; also: nearly all actives have a fitted effect of over 50% in size
ELG1 genotox: qHTS screen for small molecules that induce genotoxicity in human embryonic kidney (HEK293T) cells expressing luciferase-tagged ELG1 | hit rate 1.3% among 330,000 | HEK293T ELG1-luciferase reporter, luminescence, 16 h | Potency, µM (series often up to 46 µM), usual class: activators | AID 504466, 2011; also: nearly all actives have a fitted effect of over 60% in size
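Screening used a luciferase reporter fused to human ELG1 in HEK293T cells. Luminescence was read on a CCD plate imager after 16 hr exposure and 30 min ONE-Glo incubation.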
p53 reactivator: qHTS assay for re-activators of p53 using a Luc reporter; H1299 p53-A138V BP100-luciferase reporter, luminescence, 24 h; Potency, µM (series often up to 92.2 µM), actives largely listed as activators; hit rate 0.063% among 320,000; AID 504706, 2011; also: nearly all actives have a fitted effect of over 45% in size
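H1299 (p53-null), stable ts p53-A138V + BP100-Luc; 1000 cells/well, Opti-MEM/10% FBS; cpd 4 pt, 1:5; 24 h, 37 deg C, 5% CO2; detection reagent 10 min RT; luminescence.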
SW480 rereplic: A quantitative high throughput screen for small molecules that induce DNA re-replication in SW480 colon adenocarcinoma cells; SW480 DNA re-replication, Hoechst DNA content imaging, 48 h; Potency, µM (doses to about 46.1 µM), actives largely listed as activators; hit rate 1.8% among 340,000; AID 624297, 2012; also: nearly all actives have a fitted effect of over 55% in size
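Quantitative HTS format with DMSO vehicle controls; 48 hr drug incubation at 37 C, then 40 min Hoechst staining and scanning imager measurement at 405 nm excitation.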
ELG1 DNA repair: qHTS screen for small molecules that inhibit ELG1-dependent DNA repair in human embryonic kidney (HEK293T) cells expressing luciferase-tagged ELG1; AID 504467, 2011; HEK293T ELG1-luciferase reporter, luminescence, 16 h; DNA damage induced by 5-fluorouridine; Potency, µM (doses to about 46.1 µM), hits mostly inhibitors; hit rate 2.3% among 330,000; also: nearly all actives have a fitted effect of over 55% in size
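Reporter activity after DNA damage by 5-fluorouridine is monitored. Compound-treated cells incubate 16 hr at 37 °C, then ONE-Glo is added for 30 min before luminescence reading.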
AT treatment: qHTS Assay for Identifying a Potential Treatment of Ataxia-Telangiectasia; AID 485349, 2010; Potency, µM (titrated, usually from 57.5 µM), hits mostly activators; F2112 A-T fibroblasts, KAP-1 phosphorylation AlphaLISA; neocarzinostatin DNA damage 30 min before lysis; hit rate 0.19% among 320,000; also: nearly all actives have a fitted effect of over 45% in size
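ATM-like activity read as KAP-1 phosphorylation via AlphaLISA donor/acceptor antibody pairs after lysis and 6 hr at 25C. Cells were ATM-null patient fibroblasts (F2112, hTERT), dosed 60 min, then exposed to the DSB inducer NCS for 30 min.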
Large screens that a line does not name were inactive; ! = a repeat was not active. Hits are enriched below; roughly 7.1% of the tested compounds scored in any of these assays. Calls follow the shape of the dose curve; as a rule, active = well fitted curve in the direction sought with a large enough effect; inconclusive = small, poorly fitted or top-dose-only effect, or another doubt; inactive = no such curve, though single readings can be large; an effect the other way counts as inactive or inconclusive.

COC(=O)c1c(-c2ccsc2)sc2ccc(-c3cc(OC)c(OC)c(OC)c3)cc12	ELG1 DNA repair 9.2µM
COc1ccc(CNC(=O)Nc2ccc(OC)cc2)cc1	MCF10A rerep 18µM, SW480 rereplic inconclusive
O=C(Nc1ccc2c(c1)OCO2)c1ccc2nc[nH]c2c1	ELG1 genotox 16.4µM, ELG1 DNA repair inconclusive
Cc1cc(C)c2oc(-c3cccc(N)c3)nc2c1	ELG1 genotox inconclusive, p53 reactivator inconclusive, ELG1 DNA repair inconclusive
O=C(CSCc1ccccc1)NNc1c(F)c(F)cc(F)c1F	ELG1 DNA repair inconclusive
Cc1cc(-c2ccccc2)nc2cc(C(=O)NCCCn3ccnc3)nn12	none
Cc1ccccc1N/C(SCc1ccc(Cl)cc1)=C(/C#N)C(=O)NCc1ccco1	SW480 rereplic inconclusive, ELG1 DNA repair inconclusive
O=C(Nc1cccnc1)c1cc(S(=O)(=O)N2CCCCC2)c(Cl)cc1Cl	MCF10A rerep inconclusive
CCOc1ccc(N(CC(=O)N2CCOCC2)S(=O)(=O)c2ccc(SC)cc2)cc1	none
O=c1cc(-c2ccccc2)nc(/C=C/c2ccccc2)[nH]1	MCF10A rerep 18µM, SW480 rereplic inconclusive
COc1cccc(/C=N/Nc2ncnc3scc(-c4ccccc4)c23)c1OC	MCF10A rerep inconclusive, SW480 rereplic inconclusive, ELG1 DNA repair 15µM
O=C(Nc1ccc(CN2CCCCC2)cc1)c1ccc2c(c1)OCO2	ELG1 genotox inconclusive, ELG1 DNA repair inconclusive
CCn1nc(NC(=O)c2cccs2)c2cc3ccccc3nc21	MCF10A rerep 18.4µM, SW480 rereplic 14.6µM, ELG1 DNA repair inconclusive
O=C(NCc1ccccc1Cl)C1CCN(c2cnccn2)CC1	MCF10A rerep 0.52µM
O=C1NC(=O)C2C3C=CC(C3)C12 (configuration not stated)	none (no result: ELG1 genotox, p53 reactivator, ELG1 DNA repair, AT treatment)
Cc1cccc(NC(=O)CN(C)S(=O)(=O)c2cnc[nH]2)c1	none
CC1CCc2c(sc3nc(CN4CCOCC4)nc(Sc4ccccc4)c23)C1 (configuration not stated)	none
Oc1cccc2ccc(Nc3ccccn3)nc12	MCF10A rerep 5.8µM, SW480 rereplic inconclusive, ELG1 DNA repair inconclusive
O=C(/C=C\Nc1ccc2c(c1)OCO2)c1ccc2c(c1)OCO2	MCF10A rerep 21µM, ELG1 genotox 2.3µM, ELG1 DNA repair inconclusive
O=C(NCCCn1ccnc1)c1cc2nc(-c3ccc(Br)cc3)cc(C(F)(F)F)n2n1	MCF10A rerep 14.6µM, SW480 rereplic inconclusive
COCCNc1nnc(SCC(=O)Nc2nnc(-c3ccccc3)o2)s1	none
O=[N+]([O-])c1ccc(O)c2ncccc12	MCF10A rerep 15µM!, ELG1 genotox inconclusive, SW480 rereplic 7.3µM, ELG1 DNA repair inconclusive
Cn1cccc1/C=N/NC(=O)CSc1nc2ccccc2n1C	none
Cc1ccccc1NC(=O)c1cccc(NC(=O)c2ccco2)c1	none (no result: p53 reactivator)
Cc1cc(OCC(=O)Nc2ccc(F)c(F)c2)nc(C(C)C)n1	MCF10A rerep inconclusive, SW480 rereplic 23.1µM
N#CC1=C(N)NC(=S)C(C(N)=O)C1c1ccc(Cl)cc1Cl (configuration not stated)	MCF10A rerep 15µM, SW480 rereplic 16µM
Cc1ccc(C(=O)NCC(=O)Nc2ccc3c(c2)CCC3)cc1	ELG1 genotox inconclusive, ELG1 DNA repair inconclusive
CC(C)Cc1c2c([nH]c(=S)c1C#N)CCCC2	SW480 rereplic 13µM
CCOC(=O)C1=CN(Cc2cccc(-c3ccc4c(c3)OCO4)c2)S(=O)(=O)N(C)C1C (configuration not stated)	MCF10A rerep inconclusive, SW480 rereplic inconclusive, ELG1 DNA repair inconclusive
CCOC(=O)c1ccc(NC(=O)c2ccccc2[N+](=O)[O-])cc1	p53 reactivator inconclusive, ELG1 DNA repair inconclusive
COc1cccc(NC(=O)CN(C)CC(=O)Nc2ccc(C)c([N+](=O)[O-])c2)c1	MCF10A rerep inconclusive, ELG1 DNA repair 18µM
COc1ccc(-n2nc(C(=O)NCC(=O)NCC3COc4ccccc4O3)c3ccccc3c2=O)cc1OC (configuration not stated)	ELG1 DNA repair 9.2µM
COc1ccccc1N1C(=O)CC(N2CCN(c3ccc([N+](=O)[O-])cc3)CC2)C1=O (configuration not stated)	none (no result: p53 reactivator)
CC(=O)c1cc(Cl)ccc1OCC(=O)Nc1cccc(S(=O)(=O)N2CCCC2)c1	none
Cc1ccc(/C=N/NC(=O)c2ccccc2OCc2ccc(F)cc2)o1	ELG1 DNA repair 18µM
NC(=O)c1ccc(-n2nnnc2SCc2ccccc2)cc1	SW480 rereplic inconclusive, AT treatment inconclusive
Nc1cc(=O)[nH]c2ncnn12	none (no result: ELG1 genotox, p53 reactivator, ELG1 DNA repair, AT treatment)
O=C1COc2ccc(S(=O)(=O)CCC(=O)NC3CCCCC3)cc2N1	none
CC(OC(=O)c1cccc(O)c1)C(=O)N(C)Cc1ccccc1 (configuration not stated)	none
COc1ccccc1C(=O)NCCC(=O)Nc1nc2ccccc2[nH]1	ELG1 genotox 23µM, ELG1 DNA repair inconclusive
CNC[C@H](O)c1ccc(OC(=O)C(C)(C)C)c(OC(=O)C(C)(C)C)c1	none (no result: ELG1 genotox, p53 reactivator, ELG1 DNA repair, AT treatment)
COc1ccc(/C=N/NC(=O)c2cccc(NC(=O)c3ccccc3Cl)c2)cc1	MCF10A rerep 2.6µM, SW480 rereplic 6.5µM, ELG1 DNA repair inconclusive
O=C(CCNC(=O)c1ccccc1Cl)Nc1nc2ccccc2[nH]1	none
CC(=O)c1cccc(Nc2nc(-c3sc(N)nc3C)cs2)c1	MCF10A rerep inconclusive, ELG1 DNA repair 8.2µM
CCc1noc(C)c1C(=O)N(C)CC(=O)Nc1ccc(OC)cc1	none
COc1ccc(C2CC(c3ccccc3)=NN2c2ccc(S(N)(=O)=O)cc2)cc1OC (configuration not stated)	MCF10A rerep 16.4µM, SW480 rereplic 23.1µM
N#C/C(=C\c1c(F)cccc1Cl)c1nn(-c2ccccc2)c(-n2cccc2)c1C#N	MCF10A rerep inconclusive, ELG1 DNA repair inconclusive
Cc1ccc(Sc2ncccc2NC(=O)c2ccccc2Cl)cc1	none
CC(C)(C)Cc1nnc(NC(=O)CCC2CCCCC2)s1	none
CCOC(=O)CN1C(=O)CC(c2ccc([N+](=O)[O-])cc2)C1=O (configuration not stated)	none (no result: p53 reactivator)
Cc1ccccc1C(=O)N1CCN(CCNC(=O)C(=O)Nc2ccc(Br)cc2)CC1	MCF10A rerep inconclusive, ELG1 DNA repair 21µM
O=C(NCc1cccnc1)c1cccc(NS(=O)(=O)c2ccc(Br)cc2)c1	MCF10A rerep 0.651µM, SW480 rereplic 9.2µM, ELG1 DNA repair inconclusive

Assay outcomes (PubChem)
